Among all 85,000 compounds or so, about 440 (0.52%) showed an effect of 50% or more. Many of the other results were omitted from the sample, so strong results are more common in it than they were.
Assay: In vitro enzyme assay to detect hydrolysis of chlorophenol red-beta-D-[…] directly proportional to the number of Toxoplasma stably expressing beta-galactosidase
Format: functional, organism-based, Toxoplasma gondii
Parameters: scale not given: in the data most compounds retested in dose-response had high values

| SMILES | Percent Effect (50 µM) [%] | Percent Effect (10 µM) [%] |
| --- | --- | --- |
| NC(=O)COC(=O)c1cc(Cl)cc(C(F)(F)F)c1 | -16.81 | – |
| Cc1cc(C)n(CC2CCCN2CCCS(N)(=O)=O)n1 (centres undefined) | – | -7.895 |
| O=C(NCCSCc1ccco1)c1cccnc1O | -3.309 | – |
| NCCc1cc(-c2ccncc2)[nH]n1 | 52.85 | – |
| N#Cc1ccc(C(=O)NCCCc2csc(N)n2)cn1 | 3.81 | – |
| CC(C)(C)CC1CCCN1S(N)(=O)=O (centres undefined) | -15.84 | – |
| O=C(CCCNC(=O)C1CCCO1)Nc1ccc(Cl)cc1 (centres undefined) | – | 23.23 |
| Cc1ccc(C(CCNCCCN(C)C)C2CCOC(C)(C)C2)cc1.O=C(O)C(=O)O (centres undefined) | – | 86.28 |
| O=C(N1CCC(Oc2ccncc2)C1)C1(c2cccc(F)c2)CC1 (centres undefined) | – | 4.06 |
| CCCn1c(N2CCCCC2)nc2c(C)nn(C)c2c1=O | – | 85.32 |
| Cc1nnc(SCC(=O)C(C)(C)C)[nH]1 | 12.7 | – |
| CC(=O)N[C@H]1CCO[C@@H](c2cccc(NC(=O)c3cccc(F)c3)c2)C1 | – | 20.53 |
| COCC1CCCCN1Cc1nc(-c2ccoc2)oc1C (centres undefined) | – | 1.217 |
| CC(NS(C)(=O)=O)C(=O)NCCCc1ccncc1 (centres undefined) | 0.4518 | – |
| CC(C)(C(=O)N1CC[C@@H](O)C1)c1ccccc1 | -3.951 | – |
| Cc1ccc(C(=O)N2CCN(c3nccn3C)CC2)o1 | 58.26 | – |
| CC(C)NC(=O)c1ccc(N2CCCCC2=O)cc1 | 19.08 | – |
| C1CC(C2CCOC2)CCN1 (centres undefined) | 0.8119 | – |
| CC(NC(=O)NCCOc1ccc(Cl)cc1)c1nncn1C (centres undefined) | – | 2.548 |
| CC(O)C(=O)Nc1ccc(Cl)c(OC(F)F)c1 (centres undefined) | -7.05 | – |

| SMILES | Percent Effect (50 µM) [%] | Percent Effect (10 µM) [%] |
| --- | --- | --- |
| Cc1scc(-c2nnc(SCC(N)=O)n2C)c1C | -29.64 | – |
| CC(C)(C)OC(=O)NCc1cc(C(N)=O)co1 | -10.17 | – |
| CC(=O)Nc1ncc(S(=O)(=O)Nc2ccc(C)cc2)s1 | – | 70.91 |
| CC(CCNC(=O)CCc1cccnc1)n1ccnc1 (centres undefined) | -1.131 | – |
| CN(C1CCCCC1)S(=O)(=O)N1CCNCC1 | 5.411 | – |
| COc1cc2cc(C(=O)NCC(=O)O)n(C)c2c(OC)c1OC | – | 74.68 |
| CCc1nc(CN2CCCC2C(=O)N(C)C)cs1 (centres undefined) | 6.641 | – |
| CCc1cc(N[C@@H]2C[C@H]3CC[C@@H]2C3)n2nccc2n1 | – | 9.168 |
| Cn1nc2c(cc1=O)CN(c1nc3ccccc3s1)CC2 | – | -0.5196 |
| Cc1nc2cc(C3CCN(Cc4ccccc4F)C3)nn2c(O)c1C (centres undefined) | – | 15.76 |
| NC(=O)c1ccc(OCC(=O)c2ccccc2F)cc1 | -5.248 | – |
| c1ccc(N2CCCC2)nc1 | -4.186 | – |
| COCCNC(=O)NC(C)CCc1ccc(O)cc1 (centres undefined) | -3.348 | – |
| O=C([C@@H]1CCCN1)N1CCCC1c1cccnc1 (some centres undefined) | -9.249 | – |
| CCS(=O)(=O)N(CCc1cccs1)CC(=O)NC | 65.25 | – |
| CCS(=O)(=O)N1CCN(C(=O)c2cnc3[nH]nc(C)c3c2)CC1 | – | -8.634 |
| CC(CN)C(=O)Nc1cn[nH]c1 (centres undefined) | 55.25 | – |
| COc1ccc(F)c(F)c1C(=O)N1CCC(CN)C1 (centres undefined) | -13.62 | – |
| CCn1cc(N2Cc3nc(N)ncc3C2=O)cn1 | – | 10.4 |
| COCCNc1nnc(-c2ccc(C)nc2)s1 | – | 91.21 |

| SMILES | Percent Effect (50 µM) [%] | Percent Effect (10 µM) [%] |
| --- | --- | --- |
| O=C(NC(C1CCNCC1)[C@H]1C[C@H](O)C1)C1CC=CC1 (some centres undefined) | -3.099 | – |
| CCNCc1ccc(OCc2ccc3c(c2)OCCO3)cc1.Cl | – | 57.45 |
| COCCn1cc(CNC(=O)NCC(F)F)cn1 | -9.663 | – |
| CC1(c2ccccc2)CCCN(Cc2cncn2C2CC2)C1 (centres undefined) | – | 20.67 |
| CNc1cc(OC)ccn1 | -16.02 | – |
| CCSc1cc(C(=O)N2CC[S+]([O-])CC2)ccn1 | 18.59 | – |
| Cc1noc(CN(C)Cc2cncn2C(C)C)n1 | -12.13 | – |
| NCC(=O)Nc1cc(C(F)(F)F)c[nH]c1=O | -2.166 | – |
| Nc1cc(N2CCC(c3cc(Cc4ccccc4)n[nH]3)CC2)ccn1 | – | 67.3 |
| Cc1nc2c(c(NCCc3nc4c(s3)CCCC4)n1)CCNCC2 | – | -0.699 |
| Cc1cc(NC(=O)c2ccc(F)cc2)[nH]n1 | -8.221 | – |
| COCc1nn(Cc2ccc(Cl)s2)c(=O)o1 | – | 11.6 |
| NC(=O)C1(O)CCN(Cc2nc(C3CCCC3)no2)C1 (centres undefined) | -5.906 | – |
| COc1ccccc1CC1CCCN(C(=O)c2cc[nH]n2)C1 (centres undefined) | – | 4.307 |
| CC(C)(C(=O)OCC(N)=O)c1ccccc1 | 2.133 | – |
| C=C/C=c1\c(=C/C)oc2c(NCc3ccccc3)ncnc12 | – | 26.91 |
| CCN(CCCN1CCCC1)C(=O)c1cc[nH]n1 | -7.801 | – |
| CCCc1ccc(CN2CCC(NC(C)=O)C2)o1 (centres undefined) | 2.217 | – |
| CCn1nc(C)c2nc(C)nc(NCCc3ccc(C)cc3)c21 | – | 34 |

From ChEMBL document CHEMBL3988442, “University of Dundee, Small-Polar-MMV Screening Library” (2021)
